The panel holds about 83,000 compounds, 20% with a hit somewhere; the sample as a whole holds those more often.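 Single-concentration screen, 48 h exposure, 96-well plates. Endpoint: percent growth. Below 10 = active.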 Unmarked numbers belong to inactive results. Calls of active or inactive are those of the source.
system: NCI-H460 lung; test: NCI-60 one-dose screen, 48 h (100 = growth as untreated, 0 = no growth, -100 = all killed); conditions: 10 µM unless noted

`CC[C@H](C)[C@H]1NC(=O)[C@@H](N[C@](C)(O)[C@@H](N)CC(C)C)[C@@H](C)OC(=O)[C@H](Cc2ccc(OC)cc2)N(C)C(=O)[C@@H]2CCCN2C(=O)[C@H](CC(C)C)NC(=O)[C@@H](C)C(=O)[C@H](C(C)C)OC(=O)C[C@@H]1O` was tested, and the growth was -11.8% (active).
In the case of `O=C1N=C(c2c(-c3[nH]c(=O)c4ccc(Br)cc4c3O)c(O)c3ccccc3c2O)C(=O)c2cc(Br)ccc21`, the growth is reported as -80.9% (active).
In the case of `CC[C@]1(O)C[C@@H]2CN(Cc3c([nH]c4ccccc34)[C@@](C(=O)OC)(c3cc4c(cc3OC)N(C)[C@H]3[C@@](O)(C(=O)OC)[C@H](OC(C)=O)[C@]5(CC)[C@@H]6C[C@@H]6CN6CC[C@]43[C@@H]65)C2)C1`, the growth is reported as 6.73% (active).
`COc1ccccc1CNCCCN1C(=O)c2ccc3c4c(ccc(c24)C1=O)C(=O)N(CCCNCCCCNCCCCN)C3=O` was tested, and the growth was 0.275% (active).
In the case of `COc1cc2nc(N3CCC[C@@H](NC4=CC(=O)c5ccccc5C4=O)C3)nc(N)c2cc1OC`, the growth is reported as -72.9% (active).
With `COc1ccc(/C=C2\CCCC3=C2NC(C)=NC3c2ccc(OC)c(OC)c2)cc1OC` (stereo unspecified) the growth was 0.649% (active).
`O=C(CCl)NCCNc1nccc(Nc2ccc(S(=O)(=O)Nc3ccccn3)cc2)n1` was tested, and the growth was 2.9% (active).

Point of comparison: `Cc1nn(-c2ccc(Cl)cc2)c(=O)n1CCOc1ccccc1Cl`, growth 87.2%. Against it:
- CCNC(=O)C1CCCN1C(=O)C(CCCN=C(N)N)NC(=O)C(CC(C)C)NC(=O)C(CC(C)C)NC(=O)C(Cc1ccc(O)cc1)NC(=O)C(CO)NC(=O)C(Cc1c[nH]c2ccccc12)NC(=O)C(Cc1cnc[nH]1)NC(=O)C1CCC(=O)N1 (stereo unspecified) — higher, 107%
- COC(=O)c1cc(-c2cccs2)c(C#N)c(N)c1C#N — higher, 104%
- CCOC(=O)[C@H](CSSc1ncnc2cc[nH]c12)NC(=O)[C@@H](C)c1ccc2cc(OC)ccc2c1 — lower, 32.7%
- Cc1nc(Nc2cccnc2)sc1C(=O)/C=C/c1ccc(F)cc1 — lower, 59.8%
- COc1ccc(C2=CC(c3ccc(Oc4ccnc5cc(Cl)ccc45)c(OC)c3)c3c(nc(OC)[nH]c3=O)N2)cc1 (stereo unspecified) — lower, 63.5%
- Cc1cc(C)c(S(=O)(=O)N2CCN(c3cc4c(cc3F)c(=O)c(C(=O)O)cn4C3CC3)CC2)c(C)c1 — lower, 39.5%
- COc1ccc(C(=O)/C=C/c2cc(C(=O)c3cc(OC)c(OC)c(OC)c3)ccc2OC)cc1 — higher, 88.6%
- NC(=O)NC(=O)/C=C/C(=O)OCCCl — higher, 104%
- O=S(=O)(c1ccccc1)n1ccc(-c2ccc3c(c2)CCO3)n1 — higher, 87.3%
- O=C(CNc1ccc(Cl)cc1)Nc1ccc(-c2nc3ccccc3s2)cc1 — lower, 87.1%
- COc1cc(OC)c(C(=O)/C=C/c2ccc(C(F)(F)F)cc2)c(OC)c1 — lower, 23.1%
- O=C(O)c1ccc(-n2c(=O)c3ccccc3c3ccccc3c2=O)cc1 — higher, 115%
- CC(C)(C)OC(=O)N[C@@H](Cc1ccccc1)C(=O)N(Cc1ccccc1)C1(C(=O)NCc2ccccc2)CCN(Cc2ccccc2)CC1 — lower, 26.6%
- COc1ccc(C(=O)c2cc(OC)c(OC)c(OC)c2)cc1/C=C/C(=O)c1ccc(OC)c(OC)c1 — lower, 18.4%
- CCCCNC(=O)NS(=O)(=O)c1ccc(N2N=C(c3ccc(C)cc3C)CC2c2ccc(OC)cc2)cc1 (stereo unspecified) — lower, 48.3%

system: HOP-92 NSCLC; test: as above; conditions: 10 µM unless noted

Point of comparison: `Cc1cccc(NC(=O)c2sc3nc4c(cc3c2N)CCCC4)c1`, growth 56.5%. Against it:
- C[C@]12CC[C@@H]3c4cc(O)c(O)cc4CC[C@H]3[C@@H]1CC[C@@H]2O — lower, 18.1%
- CCCOC(=O)C1(O)CCCC1 — higher, 89.8%
- O=C(NNC(=S)Nc1ccccc1)c1ccccn1 — lower, 16.7%
- COc1cc(NC(=O)CCl)ccc(=O)c1 — higher, 79%
- COc1ccc(S(=O)(=O)N2CCN(c3cc4c(cc3F)c(=O)c(C(=O)O)cn4C3CC3)CC2)c(OC)c1 — higher, 90.2%
- COc1ccc(Cn2cc(COc3cc(/C=C/C(=O)c4cc(OC)c(OC)c(OC)c4)ccc3OC)nn2)cc1 — lower, 45%
- CC(C(=O)n1cc(-c2ccccc2)c(-c2ccccc2)c1)c1ccccc1 (stereo unspecified) — higher, 90.5%
- C=CCOc1cccc(/C=C/C(=O)c2sc(Nc3cccnc3)nc2C)c1 — higher, 74.7%
- CCC1CCc2nc3sc(C(=O)Nc4cccc(C)c4)c(N)c3cc2C1 (stereo unspecified) — lower, 55.2%
- COc1ccc(-c2cn[nH]c2-c2cc(OC)c3c(c2)OCCO3)cc1 — lower, 46.6%
- CCNC(=O)C1CCCN1C(=O)C(CCCN=C(N)N)NC(=O)C(CC(C)C)NC(=O)C(CC(C)C)NC(=O)C(Cc1ccc(O)cc1)NC(=O)C(CO)NC(=O)C(Cc1c[nH]c2ccccc12)NC(=O)C(Cc1cnc[nH]1)NC(=O)C1CCC(=O)N1 (stereo unspecified) — higher, 92%
- COC(=O)c1cc(-c2cccs2)c(C#N)c(N)c1C#N — higher, 94.2%
- CCOC(=O)[C@H](CSSc1ncnc2cc[nH]c12)NC(=O)[C@@H](C)c1ccc2cc(OC)ccc2c1 — lower, 46%
- Cc1nc(Nc2cccnc2)sc1C(=O)/C=C/c1ccc(F)cc1 — higher, 88.6%
- COc1ccc(C2=CC(c3ccc(Oc4ccnc5cc(Cl)ccc45)c(OC)c3)c3c(nc(OC)[nH]c3=O)N2)cc1 (stereo unspecified) — lower, 49.3%
- Cc1cc(C)c(S(=O)(=O)N2CCN(c3cc4c(cc3F)c(=O)c(C(=O)O)cn4C3CC3)CC2)c(C)c1 — lower, 46.9%
- COc1ccc(C(=O)/C=C/c2cc(C(=O)c3cc(OC)c(OC)c(OC)c3)ccc2OC)cc1 — higher, 70.5%
- NC(=O)NC(=O)/C=C/C(=O)OCCCl — higher, 71.6%
- COc1cc2nc(N3CCC[C@@H](NC4=CC(=O)c5ccccc5C4=O)C3)nc(N)c2cc1OC — higher, 84.8%
- O=S(=O)(c1ccccc1)n1ccc(-c2ccc3c(c2)CCO3)n1 — lower, 41.8%
- O=C(CNc1ccc(Cl)cc1)Nc1ccc(-c2nc3ccccc3s2)cc1 — higher, 97.8%
- COc1ccc(/C=C2\CCCC3=C2NC(C)=NC3c2ccc(OC)c(OC)c2)cc1OC (stereo unspecified) — lower, 30.1%
- COc1cc(OC)c(C(=O)/C=C/c2ccc(C(F)(F)F)cc2)c(OC)c1 — higher, 96.8%
- O=C(CCl)NCCNc1nccc(Nc2ccc(S(=O)(=O)Nc3ccccn3)cc2)n1 — lower, 31.2%
- O=C(O)c1ccc(-n2c(=O)c3ccccc3c3ccccc3c2=O)cc1 — higher, 110%
- Cc1nn(-c2ccc(Cl)cc2)c(=O)n1CCOc1ccccc1Cl — higher, 78.4%
- COc1ccc(C(=O)c2cc(OC)c(OC)c(OC)c2)cc1/C=C/C(=O)c1ccc(OC)c(OC)c1 — lower, 39.4%
- CCCCNC(=O)NS(=O)(=O)c1ccc(N2N=C(c3ccc(C)cc3C)CC2c2ccc(OC)cc2)cc1 (stereo unspecified) — higher, 75.1%

`COC1=CC(c2ccc[nH]2)=N/C1=C\c1[nH]c(C)c(C(=O)CCCCC(=O)NCc2ccccc2)c1C` was tested, and the growth was -55.5% (active).
With `COc1cc(C(=O)OCCCCCCCCCCC[P+](c2ccccc2)(c2ccccc2)c2ccccc2)ccc1O` the growth was -49.5% (active).
In the case of `O=C(CCCn1c(=O)c2sc3ccccc3c2n2nnc(-c3ccccc3)c12)NCCc1cnc[nH]1`, the growth is reported as -54.5% (active).
For `CC(C)C[C@H](NC(=O)Cn1ccc(NCc2ccccc2)cc1=O)B(O)O`, the growth was 2.85% (active).
`CC[C@H](C)[C@H]1NC(=O)[C@@H](N[C@](C)(O)[C@@H](N)CC(C)C)[C@@H](C)OC(=O)[C@H](Cc2ccc(OC)cc2)N(C)C(=O)[C@@H]2CCCN2C(=O)[C@H](CC(C)C)NC(=O)[C@@H](C)C(=O)[C@H](C(C)C)OC(=O)C[C@@H]1O` was tested, and the growth was -14.1% (active).
With `O=C1N=C(c2c(-c3[nH]c(=O)c4ccc(Br)cc4c3O)c(O)c3ccccc3c2O)C(=O)c2cc(Br)ccc21` the growth was -13.2% (active).
In the case of `CC[C@]1(O)C[C@@H]2CN(Cc3c([nH]c4ccccc34)[C@@](C(=O)OC)(c3cc4c(cc3OC)N(C)[C@H]3[C@@](O)(C(=O)OC)[C@H](OC(C)=O)[C@]5(CC)[C@@H]6C[C@@H]6CN6CC[C@]43[C@@H]65)C2)C1`, the growth is reported as -12% (active).
With `COc1ccccc1CNCCCN1C(=O)c2ccc3c4c(ccc(c24)C1=O)C(=O)N(CCCNCCCCNCCCCN)C3=O` the growth was -6.2% (active).
`CC(C)(C)OC(=O)N[C@@H](Cc1ccccc1)C(=O)N(Cc1ccccc1)C1(C(=O)NCc2ccccc2)CCN(Cc2ccccc2)CC1` was tested, and the growth was -8.51% (active).
